Only some compounds are listed: those with a hit (about 19% of all), similar ones and a draw of the others.
S-ASM inh – inhibitors of human secretory acid sphingomyelinase; Potency, µM (doses to about 57.5 µM), for the others: at the highest dose activity change, negative = inhibition, most hits filed as inhibitors; P17405; placental ASM, HMU-PC fluorogenic substrate, 60 min; actives 0.006% (n = 340,000); further: potency means the concentration at half of the fitted maximal effect
Target sequence (P17405 47-631 limits assumed): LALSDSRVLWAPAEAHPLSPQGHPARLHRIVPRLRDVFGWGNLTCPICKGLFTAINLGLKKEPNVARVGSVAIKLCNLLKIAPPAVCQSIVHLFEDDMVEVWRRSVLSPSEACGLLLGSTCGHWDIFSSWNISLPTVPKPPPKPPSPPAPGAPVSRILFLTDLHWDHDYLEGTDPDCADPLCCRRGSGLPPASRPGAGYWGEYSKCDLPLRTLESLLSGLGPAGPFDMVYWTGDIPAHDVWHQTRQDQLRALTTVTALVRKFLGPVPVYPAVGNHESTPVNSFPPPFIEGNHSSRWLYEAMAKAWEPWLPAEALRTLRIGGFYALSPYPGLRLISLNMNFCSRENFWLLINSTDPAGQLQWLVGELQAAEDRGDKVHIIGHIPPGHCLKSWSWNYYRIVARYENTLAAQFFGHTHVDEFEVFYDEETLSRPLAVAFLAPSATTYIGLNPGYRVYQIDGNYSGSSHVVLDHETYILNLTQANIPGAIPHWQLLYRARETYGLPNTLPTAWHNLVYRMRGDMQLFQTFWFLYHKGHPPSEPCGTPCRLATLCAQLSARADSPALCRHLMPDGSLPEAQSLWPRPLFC
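Human placenta-derived ASM enzyme was preincubated with compound for 10 minutes at room temperature, then given fluorogenic substrate HMU-PC0 (9 uM final) for 60 minutes at 37 °C; a pH 10 stop preceded fluorescence reading at Ex 386/Em 447 nm.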
HepG2 tox – HepG2 cytotoxicity, counter-screen for TGF-b inhibitors | actives 0.76% (n = 410,000) | Potency, µM (titrated, usually from 46.1 µM), without a hit: at the top dose activity change, negative = cytotoxicity, most hits filed as cytotoxic | HepG2 CAGA-GFP viability, ATP luminescence, 18 h; further: potency means the concentration at half of the fitted maximal effect
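CellTiter-Glo luminescence gave cytotoxicity after 18 hours at 37 degrees C. The cells were HepG2 CAGA-GFP in 1% FBS DMEM, stimulated with 500 pg/mL TGF-beta after compound addition. %Activity was normalised to no-cell wells (complete cell-killing) and DMSO (no toxicity), and curves were fitted and classified.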
IL1B secr inh – blocks inflammasome-driven IL-1 beta release. THP-1 LPS/ATP IL-1B secretion, AlphaLISA, 16 h; hits give low values. activity change, % at 57.5 µM. actives 4.7% (n = 360,000). AID 743279; in the data active means activity change below about -50%; inconclusive means mostly about -30% to -49%; further: on the % scale 0 is the no-effect control and ±100 the full control effect
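Secreted IL-1B measured by AlphaLISA bead assay after 16 h compound exposure of THP-1 cells; compounds (final up to 57.5 uM) added 1 h before LPS (250 ng/mL) and ATP (1.25 mM) stimulation; lower signal means less secretion.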
TDP1 cell CPT – DT40-hTDP1 cell growth loss with CPT. chicken DT40 Tdp1-/-;hTDP1 cells + 20 nM CPT, ATP luminescence, 48 h. Potency, µM (titrated, usually from 46.2 µM), inactives show at the highest dose activity change, negative = growth inhibition, usual class: inhibitors. actives 12% (n = 420,000); further: potency means the concentration at half of the fitted maximal effect; on the % scale 0 is the no-effect control and ±100 the full control effect; nearly all actives have a fitted effect of over 55% in size
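Chicken DT40 Tdp1-/- cells stably complemented with human TDP1 were seeded at 400 cells/well in medium containing 20 nM camptothecin, exposed to pin-transferred compounds, and grown at 37 °C for at least 48 hr. Viability was read as ATP luminescence.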
TGFb inhibitor – blocks TGF-b signaling; HepG2 CAGA-GFP TGF-b/SMAD3 reporter, GFP fluorescence, 18 h; TGF-beta stimulated, 500 pg/mL final; Potency, µM (top dose mostly 46.1 µM), inactives show at the highest dose activity, negative = inhibition, most hits filed as inhibitors; actives 1.2% (n = 410,000); further: potency means the concentration at half of the fitted maximal effect; on the % scale 0 is the no-effect control and ±100 the full control effect; nearly all actives have a fitted effect of over 65% in size
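HEPG2 CAGA-GFP, 1000 cells/well; 2 h settle, 37 C; cpd via pin tool; TGF-b 500 pg/mL final; 18 h, 37 C; GFP imaging ex488/em500-530; %Activity normalised to -TGF-b and +DMSO controls; CRC fit, curve class.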
TDP1 cell noCPT – qHTS for Inhibitors of human tyrosyl-DNA phosphodiesterase 1 (TDP1): qHTS in cells in absence of CPT; DT40 Tdp1-/- hTDP1 cells, no CPT, ATP luminescence, 48 h; Potency, µM (doses to about 46.2 µM), inactives show top-dose activity change, negative = growth inhibition, hits mostly inhibitors; actives 15% (n = 420,000); AID 686978, 2013; further: potency means the concentration at half of the fitted maximal effect; on the % scale 0 is the no-effect control and ±100 the full control effect; nearly all actives have a fitted effect of over 55% in size
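A cellular qHTS used chicken DT40 cells lacking endogenous Tdp1 but carrying stably transfected human TDP1. Compounds were applied without camptothecin, and cell growth kinetics were judged by ATP-dependent luminescence after ≥48 hr.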
* marks the source's active call; other numbers are inactive results; i = inactive; ? = inconclusive; nt = no result given; [ ] = dose if it differs, or a comment. Unless noted, the call rests on the fitted dose curve; in most records, active means well fitted curve in the direction sought with a large enough effect; inconclusive means small, poorly fitted or top-dose-only effect, or another doubt; inactive means no such curve, though single readings can be large; an effect the other way counts as inactive or inconclusive.

SMILES	S-ASM inh	HepG2 tox	IL1B secr inh	TDP1 cell CPT	TGFb inhibitor	TDP1 cell noCPT
CCCNC(=O)C1(C)CCN1C(=O)Cc1ccc(C(C)(C)C)cc1 (stereo not given)	nt	-15.0%	42.4	?	0.7%	14.6µM*
COc1ccc(-c2c3c(=O)n(C)c(=O)n(C)c3cn2-c2cccc(N)c2)cc1	nt	-9.5%	nt	?	-1.6%	23.1µM*
O=C(CN1C(=O)NC2(CCCC2)C1=O)OCCOc1ccccc1	2.3%	-4.2%	-3.7	?	-16.7%	-17.0%
COc1ccc(-c2nc(Cn3c(SCc4ccc(C)cc4)nc4ccncc43)c(C)o2)cc1OC	-27.3%	-86.9%	-19.4	?	?	?
CCOC(=O)C1=C(Cc2ccc(OC)cc2)C(=O)c2ccccc2C1=O	-4.3%	-98.0%	-81.9*	4.61µM*	?	8.2µM*
CCOC(=O)N1CCN(S(=O)(=O)N2CCCC(C(=O)NCCc3ccc(Cl)cc3)C2)CC1 (stereo not given)	-0.5%	-0.2%	-0.3	?	-2.3%	?
CC[N+](C)(C)c1ccc(/C=C/c2ccnc3ccccc23)cc1	nt	-74.5%	nt	0.0794µM*	11.2µM*	0.112µM*
CCN1C(=O)[C@H]2[C@@H](c3ccc(OC)cc3)N[C@]3(CCCN(Cc4ccccc4)C3=O)[C@H]2C1=O	nt	10.9%	17.2	3.7%	-3.7%	?
COc1ccc(-c2nnc(OC)c3ccccc23)cc1	-0.2%	-7.5%	-14.2	-25.3%	0.9%	?
CC(C)Nc1nc(NC(C)C)nc(N(C#N)CCOc2ccc(Cl)cc2Cl)n1	-14.8%	-35.2%	-13.4	18.4µM*	?	?
CCN(CC)S(=O)(=O)c1cccc(-c2nnc(SCC#N)n2Cc2ccccc2)c1	-0.4%	-0.7%	13.9	?	-17.8%	?
Cc1cc(C(=O)COC(=O)COc2ccc(C#N)cc2)c(C)n1C1CC1	-2.4%	-3.4%	0.9	5.4%	10.3%	-3.9%
COc1ccc(CNC(=O)CSc2nnc3c(n2)[nH]c2ccc(C)cc23)cc1	0.2%	2.9%	30.9	1.7%	15.1%	6.2%
CC1(C(=O)NCc2ccco2)Cc2c(-c3ccccc3)ccnc2O1 (stereo not given)	nt	-37.3%	55.9	2.59µM*	-25.7%	2.31µM*
Cc1nc(-c2cccc(NC(=O)c3ccc(-n4nccc4C)cc3)c2)cs1	-7.7%	-30.0%	-83.8*	?	?	20.6µM*
Cc1ccc(NCc2cc3cc4c(cc3n(CC(=O)Nc3ccc(F)cc3F)c2=O)OCCO4)cc1	nt	2.3%	nt	nt	11.2%	nt
CSc1ccc(CC2C(=O)Nc3ccccc32)cc1 (stereo not given)	nt	-0.7%	nt	?	-25.1%	20.6µM*
Cc1ccc(-c2cn3c(n2)sc2cc(C(=O)NCc4cccs4)ccc23)cc1	nt	-7.3%	nt	14.6µM*	20.2%	20.6µM*
Nc1ccc(-c2nc3c(Cl)cc(N)cc3[nH]2)cc1	101.3%	-8.5%	?	5.8µM*	-11.9%	7.31µM*
CCOC(=O)Cc1csc(NC(=S)NC(=O)CC(C)C)n1	-0.1%	1.5%	35.9	-4.3%	-11.8%	-24.4%
Cc1cc(-n2nnc3ccccc32)nc2ccccc12	-8.0%	-20.6%	24.9	-7.8%	7.6%	-18.6%
COc1ccccc1Oc1ccc(NC(=O)Cc2ccccc2)cc1	-1.7%	-17.9%	-21.7	-8.9%	-5.7%	-25.8%
Cc1ccccc1C(=O)N1CCC(C(=O)Nc2ccc(S(=O)(=O)N3CCOCC3)cc2)CC1	5.6%	-18.0%	27.4	?	0.9%	?
Cn1c(=O)c2c(nc(CN3CCN(C(=O)c4ccco4)CC3)n2CC(=O)C(C)(C)C)n(C)c1=O	0.2%	-8.4%	6.3	-1.8%	18.3%	-22.3%
C/C(Cl)=C/Cn1c(=O)c2c(nc(Br)n2Cc2ccccc2)n(C)c1=O	-8.6%	32.7%	-10.1	?	6.1%	20.6µM*
SMILES	S-ASM inh	HepG2 tox	IL1B secr inh	TDP1 cell CPT	TGFb inhibitor	TDP1 cell noCPT
N#Cc1ccc(NC(=O)COCc2cc(-c3ccc(F)cc3)on2)cc1	nt	-8.0%	nt	?	-3.3%	20.6µM*
C=CCN(C(=O)CCc1ccccc1OC)c1nc(-c2ccc(S(C)(=O)=O)cc2)cs1	-5.5%	4.47µM*	-56.8*	16.4µM*	0.9%	9.2µM*
Cc1oc(-c2cc(F)ccc2F)nc1CN1CCN(c2ncnc3ccccc23)CC1	9.2%	-6.0%	-29.4	11.6µM*	-22.5%	20.6µM*
CC(=O)Nc1ccc(/C=C(\C#N)C(=O)NCc2ccccc2)cc1	-3.2%	-44.6%	-67.8*	-20.4%	5.0%	?
O=C(Nc1ccccc1N1CCOCC1)c1cc(-c2ccncc2)nc2ccccc12	0.8%	11.9%	-7.4	11.6µM*	2.1%	11.6µM*
N#C/C(=C\c1ccc(OCc2ccccc2)cc1)C(N)=O	3.8%	-5.2%	-13.9	?	-1.8%	23.1µM*
CCOC(=O)c1cnc(-n2nc(C)cc2C)nc1NCCO	-1.3%	-25.9%	-3.7	-12.1%	0.2%	-16.8%
O=S(=O)(c1cccc(Cl)c1)c1nnn2c1nc(NC1CCCCCC1)c1sccc12	nt	-3.2%	nt	?	23.4%	?
COc1ccc(C2=NOC(Cn3nc(C(=O)NCc4ccc(OC(F)(F)F)cc4)cc3-c3ccccc3)C2)cc1 (stereo not given)	-2.9%	-5.9%	?	?	-27.2%	?
Cn1cccc1CN1CCC[C@]2(N[C@H](c3ccccc3)[C@@H]3C(=O)N(Cc4ccccc4)C(=O)[C@@H]32)C1=O	nt	-4.7%	-19.9	?	1.9%	?
O=[N+]([O-])c1cc(S(=O)(=O)NCCN2CCOCC2)ccc1Cl	2.7%	0.1%	-83.7*	-4.9%	11.1%	-9.8%
Cn1cnnc1SCC(=O)n1c2ccccc2c2ccccc21	-0.4%	-3.4%	17.1	-10.3%	1.6%	-18.3%
CCOC(=O)N(C)c1c(CC)nc2c(OCCC3CCCCC3)cccn12	nt	-51.3%	-76.5*	?	?	16.4µM*
COc1ccc(-c2cc(C)no2)cc1S(=O)(=O)NCc1ccco1	nt	-13.0%	nt	?	-23.6%	?
Cc1cc2c(cc1C)N[C@]1(C[C@H]3CCC(=O)N4CC[C@@H](C1)[C@@H]34)C(=Nc1ccccc1C)N2	nt	-25.4%	nt	-80.7%	?	?
NC(=O)CSc1nc(C23CC4CC(CC(C4)C2)C3)nc2ccccc12	-0.9%	1.7%	?	?	-22.2%	25.9µM*
